Among the data in the supplement of paper PMC9262897, “Low-cost anti-mycobacterial drug discovery using engineered E. coli” (Nature Communications, 2022) are growth values, retold here.

Assay in all cases: growth (OD600 after 10 h); higher = more growth (less inhibition)
In assay [1] the test system is E. coli TESEC Alr+ wild-type control. As to conditions: compound 0.1 mM; raw OD600 reference: median of DMSO wells 0.241, cell-free background 0.041. How it is done:
(§1)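 TESEC Mtb Alr E. coli, or the Alr+ wild-type control, in 384-well plates with Prestwick library compounds at 0.1 mM and 1% DMSO, across arabinose induction levels of 1E3 to 1E7 nM. Growth is read as OD600 after 10 h at 37 °C in triplicate biological replicates.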

The subject of assay [2] is E. coli TESEC Mtb Alr. Conditions: compound 0.1 mM. On the procedure: as §1
The next assay has as its system E. coli TESEC Mtb Asd. Conditions: compound 0.1 mM. On the procedure:
(§2)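 TESEC E. coli strains in which the native enzyme is deleted and replaced by arabinose-inducible Mtb Asd, DapB, CysH or TrpD, each grown in its selective medium. Strains were screened against the Prestwick library at 0.1 mM and 1% DMSO in 384-well format at low and high arabinose induction. Growth is read as OD600 after 10 h in triplicate.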

A further assay deals with E. coli TESEC Mtb DapB. Conditions: compound 0.1 mM. On the procedure:
as §2

For assay [3], the system named is E. coli TESEC Alr+ wild-type control. As to conditions: compound 0.1 mM; raw OD600 reference: median of DMSO wells 0.49, cell-free background 0.052. On the procedure: (§3)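 TESEC Mtb Alr E. coli (ΔaraC ΔtolC ΔentC Δalr ΔdadX, arabinose-inducible Mtb Alr) or the Alr+ wild-type control strain, grown in defined M9-fructose medium without D-alanine in 96-well plates with Prestwick library compounds at 0.1 mM and 1% DMSO. Low Alr induction is 0.1 µM arabinose and high induction is 10 mM arabinose.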

Assay [4] concerns E. coli TESEC Mtb Alr. As to conditions: compound 0.1 mM. How it is done: as §3
This is another data set of the same source.

The mark [5] stands for this setting: arabinose 1000 nM, raw OD600 reference: median of DMSO wells 0.294, cell-free background 0.041.
[6] abbreviates: arabinose 10000 nM, raw OD600 reference: median of DMSO wells 0.264, cell-free background 0.041.
Where [7] appears, read: arabinose 100000 nM, raw OD600 reference: median of DMSO wells 0.201, cell-free background 0.041.
Where [8] appears, read: arabinose 1000000 nM, raw OD600 reference: median of DMSO wells 0.193, cell-free background 0.041.
The mark [9] stands for this setting: arabinose 10000000 nM, raw OD600 reference: median of DMSO wells 0.146, cell-free background 0.041.
[10] abbreviates: arabinose induction (level): High, raw OD600 reference: median of DMSO wells 0.331, cell-free background 0.041.
The mark [11] stands for this setting: arabinose induction (level): Low, raw OD600 reference: median of DMSO wells 0.417, cell-free background 0.041.
Where [12] appears, read: arabinose induction (level): High, raw OD600 reference: median of DMSO wells […], cell-free background 0.041.
Setting [13] is: arabinose induction (level): Low, raw OD600 reference: median of DMSO wells 0.227, cell-free background 0.041.
Setting [14] is: arabinose 100 nM, raw OD600 reference: median of DMSO wells 0.413, cell-free background 0.052.
Where [15] appears, read: arabinose 10000000 nM, raw OD600 reference: median of DMSO wells […], cell-free background 0.052.

± gives the standard deviation of the averaged measurements.

Consider `O=C(O)c1cn(-c2ccc(F)cc2)c2cc(N3CCNCC3)c(F)cc2c1=O` [Sarafloxacin], for which the growth was determined as 0.0422 ± 0.00026 in assay [1]; 0.0454 ± 0.0031 in the assay on E. coli TESEC Mtb Alr [2] (setting [5]); 0.0399 ± 0.0003 with E. coli TESEC Mtb Alr [2] (setting [6]); 0.04133 ± 0.00015 with E. coli TESEC Mtb Alr [2] (setting [7]); 0.0405 ± 0.0013 with E. coli TESEC Mtb Alr [2] (setting [8]); 0.0412 ± 0.0021 with E. coli TESEC Mtb Alr [2] (setting [9]). In addition, the growth was determined as 0.0475 ± 0.0021 with E. coli TESEC Mtb Asd (setting [10]); 0.047 ± 0.0013 in the assay on E. coli TESEC Mtb Asd (setting [11]); 0.0494 ± 0.00055 in the assay with E. coli TESEC Mtb DapB (setting [12]); 0.0482 ± 0.00017 in the assay on E. coli TESEC Mtb DapB (setting [13]); 0.0534 ± 0.00044 in assay [3]; 0.0545 ± 0.00093 in the assay on E. coli TESEC Mtb Alr [4] (setting [14]). In the assay with E. coli TESEC Mtb Alr [4] (setting [15]), this molecule displayed a growth of 0.0532 ± 0.0002.
For the molecule `CN1CCN(CCCN2c3ccccc3Sc3ccc(S(=O)(=O)N(C)C)cc32)CC1` [Thioproperazine dimesylate], the growth was found to be 0.181 ± 0.0045 in assay [1]; 0.165 ± 0.0059 with E. coli TESEC Mtb Alr [2] (setting [5]); 0.196 ± 0.0078 in the assay on E. coli TESEC Mtb Alr [2] (setting [6]); 0.195 ± 0.0039 in the assay on E. coli TESEC Mtb Alr [2] (setting [7]); 0.106 ± 0.0049 in the assay with E. coli TESEC Mtb Alr [2] (setting [8]); 0.173 ± 0.0023 with E. coli TESEC Mtb Alr [2] (setting [9]). Also, the growth in the assay on E. coli TESEC Mtb Asd (setting [10]) was 0.171 ± 0.017; with E. coli TESEC Mtb Asd (setting [11]), 0.246 ± 0.049; in the assay with E. coli TESEC Mtb DapB (setting [12]) it was 0.2 ± 0.024; with E. coli TESEC Mtb DapB (setting [13]), 0.249 ± 0.0047; in assay [3], 0.409 ± 0.041; in the assay on E. coli TESEC Mtb Alr [4] (setting [14]), 0.404 ± 0.0053. This molecule also came in with a growth in the assay with E. coli TESEC Mtb Alr [4] (setting [15]) of 0.232 ± 0.0024.
On to `COC(=O)Nc1nc2cc([S+]([O-])c3ccccc3)ccc2[nH]1` (configuration not stated) [Oxfendazol], for which the growth in assay [1] is 0.251 ± 0.016; with E. coli TESEC Mtb Alr [2] (setting [5]), 0.304 ± 0.014; in the assay on E. coli TESEC Mtb Alr [2] (setting [6]), 0.2674 ± 0.00072; in the assay with E. coli TESEC Mtb Alr [2] (setting [7]), 0.195 ± 0.024; in the assay on E. coli TESEC Mtb Alr [2] (setting [8]), 0.165 ± 0.0037; with E. coli TESEC Mtb Alr [2] (setting [9]), 0.1348 ± 0.00046. In addition, the growth in the assay with E. coli TESEC Mtb Asd (setting [10]) stood at 0.276 ± 0.08; in the assay with E. coli TESEC Mtb Asd (setting [11]) it was 0.382 ± 0.044; in the assay on E. coli TESEC Mtb DapB (setting [12]), 0.173 ± 0.0069; in the assay on E. coli TESEC Mtb DapB (setting [13]), 0.174 ± 0.042; in assay [3], 0.634 ± 0.024; in the assay with E. coli TESEC Mtb Alr [4] (setting [14]) it was 0.407 ± 0.011. In the assay on E. coli TESEC Mtb Alr [4] (setting [15]), this molecule came in with a growth of 0.312 ± 0.022.
On to `CC(C)NC[C@@H](O)COc1ccc(CC(N)=O)cc1` [(R)-(+)-Atenolol], for which the growth in assay [1] was 0.255 ± 0.004; in the assay with E. coli TESEC Mtb Alr [2] (setting [5]), 0.322 ± 0.019; in the assay with E. coli TESEC Mtb Alr [2] (setting [6]), 0.262 ± 0.012; in the assay with E. coli TESEC Mtb Alr [2] (setting [7]), 0.221 ± 0.013; in the assay with E. coli TESEC Mtb Alr [2] (setting [8]), 0.1771 ± 0.00066; in the assay with E. coli TESEC Mtb Alr [2] (setting [9]), 0.161 ± 0.0073. The growth was determined as 0.485 ± 0.012 in the assay with E. coli TESEC Mtb Asd (setting [10]); 0.442 ± 0.033 in the assay with E. coli TESEC Mtb Asd (setting [11]); 0.243 ± 0.059 in the assay on E. coli TESEC Mtb DapB (setting [12]); 0.25 ± 0.017 with E. coli TESEC Mtb DapB (setting [13]); 0.546 ± 0.038 in assay [3]; 0.405 ± 0.019 in the assay on E. coli TESEC Mtb Alr [4] (setting [14]). Also, the growth with E. coli TESEC Mtb Alr [4] (setting [15]) amounted to 0.342 ± 0.012.
